# Laboratory results reported in PubChem BioAssay (NCI).
# This is part of a sample that, as a whole, favours compounds with a hit. Of some 83,000 tested, about 20% had one in any assay.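 A percent growth of 40 corresponds to 60% growth inhibition; 0 means no net growth; -100 means all cells died. Active threshold: below 10.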 A number with no mark means an inactive call. Calls of active or inactive are those of the source.
# Test system: SK-MEL-2 melanoma
# Test: NCI-60 one-dose screen, 48 h (100 = growth as untreated, 0 = no growth, -100 = all killed)
# Conditions: 10 µM unless noted
row,Structure (SMILES),growth
1,NC(=O)c1c(NC(=O)c2ccc(Cl)cc2)sc2c1CCC(=O)C2,99.6%
2,Nc1c(C(=O)Nc2cccc3ncccc23)sc2nc3c(cc12)C(=O)CCC3,36.3%
3,CCOC(=O)c1cn2ncnc(Oc3ccc(NC(=O)NC4CC4)c(F)c3)c2c1C,114%
4,CCOC(=O)c1c2c(n3c1NCC3)-c1ccccc1C2=O,79.3%
5,CCCC(O)Cn1ncc(C(=O)OCC)c1NC(=O)NCc1cccc(F)c1 (stereo not given),90.7%
6,O=C(CCC(=O)c1nc2ncccc2[nH]1)NN1C(=O)CSC1c1ccc(Cl)cc1 (stereo not given),106%
7,COc1ccc2nc(Cl)c(/C=C/C(=O)c3ccc(NC(=O)CSc4nnc(-c5ccc(Cl)c(Cl)c5)n4-c4ccccc4)cc3)cc2c1,87.6%
8,CS(=O)(=O)Nc1cncc(-c2ccc3ncnc(Nc4ccc(F)c(Cl)c4)c3c2)c1,8.23% (active)
9,Cc1ccc(-c2nc(C#N)c(S(=O)(=O)NCCO)o2)cc1,64.9%
10,O=C1OCC2=C1C(c1cccc(C(F)(F)F)c1)c1cc3c(cc1N2CCO)OCO3 (stereo not given),24%
11,Cc1[nH]c(C(=O)Nc2cccc(OC3CCNCC3)c2)c(Cl)c1Cl,88.4%
12,O=C1/C(=C/c2ccc(Br)cc2)COc2ccc(O)c(O)c21,47.2%
13,CCN1C(=S)N(CC)C2C1NC(=S)N2/N=C/C=C/c1ccccc1OC (stereo not given),46.7%
14,COc1cc(-c2nc3occn3c2-c2ccnc(NCCCNS(=O)(=O)c3ccccc3)n2)ccc1F,34.2%
15,O=C(O)c1cccc(N/C=C/C(=O)c2cc3cc(Br)ccc3oc2=O)c1,119%
16,N#Cc1c(Nc2ccc(F)cc2)n[nH]c1-c1cccs1,117%
17,COc1ccc(C2C(C#N)=C(N)Oc3c2sc2c(Br)cccc32)cc1 (stereo not given),10.9%
18,CCNc1nc(-c2ccc(F)cc2)c(C#N)c(=O)n1C,77.8%
19,CC12CCC(/C(=C/NNc3ccc([N+](=O)[O-])cc3[N+](=O)[O-])C1=O)C2(C)C (stereo not given),38.4%
20,S=c1[nH]c2cc(Cl)ccc2o1,98.6%

row,Structure (SMILES),growth
1,COc1cc2c3c(c1O)-c1ccccc1[C@@H]1OC(=O)N(CC2)[C@H]31,97.6%
2,CC(C)CSc1oc(-c2ccccc2)nc1S(=O)(=O)c1ccccc1,95.9%
3,C#CCOc1cccc(-c2ncc3cc(NC(=O)CCl)ccc3n2)c1,22.7%
4,Cn1c(=O)c2c(nc(NC3=NS(=O)(=O)c4ccccc43)n2Cc2ccccc2)n(C)c1=O,99.7%
5,COc1cc2c(c(OC)c1OC)C(=O)CC(c1cccc(NC(=O)c3ccccc3Br)c1)O2 (stereo not given),75.8%
6,CC(C)(CO)N(CCO)CCO,100%
7,CC(=O)c1c(Nc2ccc(F)c(F)c2F)[nH]c2c(F)cc(F)cc2c1=O,-52.6% (active)
8,C#CCOc1ccc2ncnc(Nc3cccc(NC(=O)CCl)c3)c2c1,69.7%
9,COc1ccc(/C=C/C(=O)c2ccc(NC(=O)CSc3nnc(-c4cc(-c5ccccc5)nc5ccccc45)n3-c3ccccc3)cc2)cc1,107%
10,CCn1cc(C2=C(c3cn(C)c4ncccc34)C(=O)NC2=O)c2cccnc21,84.8%
11,NNC(=S)N/N=C/c1ccccn1,59.6%
12,Cc1ccc2nc(Cl)c(Cn3nnnc3SCc3ccccc3)cc2c1,96.6%
13,Clc1nn2c(Cn3cnc4c(NCc5ccccc5)ncnc43)nnc2c2ccccc12,-5.44% (active)
14,CN(C)c1ccc(/C=C2/C=C(c3ccccc3)OC2=O)cc1,84.6%
15,O=C(CN1C(=O)NC2NC(=O)NC21)N/N=C/c1ccc(Cl)cc1Cl (stereo not given),113%
16,COc1cccc(Nc2ccnc3[nH]c4ccc([N+](=O)[O-])cc4c23)c1,40.2%
17,COc1ccc(C/C(C)=C(/c2ccc(OCCN3CCCCCC3)cc2)c2ccc(OC(=O)NCc3ccccc3)cc2)cc1,94.9%
18,O=C(O)C1CN(c2cccc(Cl)c2)N(c2cccc(Cl)c2)C1=O (stereo not given),94.7%
19,CN(C)c1ccc(/C=C/C(=O)c2ccc(Nc3nc(Nc4ccc(F)cc4)nc(Nc4ccc(Cl)cc4)n3)cc2)cc1,52.6%
20,COC(=O)c1nc(-c2ccccc2)oc1S(=O)(=O)N1CCC(C(N)=O)CC1,91.2%

# Test system: EKVX NSCLC
# Test: as above
# Conditions: 10 µM unless noted
row,Structure (SMILES),growth
1,NC(=O)c1c(NC(=O)c2ccc(Cl)cc2)sc2c1CCC(=O)C2,92.7%
2,Nc1c(C(=O)Nc2cccc3ncccc23)sc2nc3c(cc12)C(=O)CCC3,58.6%
3,CCOC(=O)c1cn2ncnc(Oc3ccc(NC(=O)NC4CC4)c(F)c3)c2c1C,96.3%
4,CCOC(=O)c1c2c(n3c1NCC3)-c1ccccc1C2=O,95.8%
5,CCCC(O)Cn1ncc(C(=O)OCC)c1NC(=O)NCc1cccc(F)c1 (stereo not given),97.8%
6,O=C(CCC(=O)c1nc2ncccc2[nH]1)NN1C(=O)CSC1c1ccc(Cl)cc1 (stereo not given),100%
7,COc1ccc2nc(Cl)c(/C=C/C(=O)c3ccc(NC(=O)CSc4nnc(-c5ccc(Cl)c(Cl)c5)n4-c4ccccc4)cc3)cc2c1,93.2%
8,CS(=O)(=O)Nc1cncc(-c2ccc3ncnc(Nc4ccc(F)c(Cl)c4)c3c2)c1,0.905% (active)
9,Cc1ccc(-c2nc(C#N)c(S(=O)(=O)NCCO)o2)cc1,104%
10,O=C1OCC2=C1C(c1cccc(C(F)(F)F)c1)c1cc3c(cc1N2CCO)OCO3 (stereo not given),49.7%
11,Cc1[nH]c(C(=O)Nc2cccc(OC3CCNCC3)c2)c(Cl)c1Cl,86.1%
12,O=C1/C(=C/c2ccc(Br)cc2)COc2ccc(O)c(O)c21,23.2%
13,CCN1C(=S)N(CC)C2C1NC(=S)N2/N=C/C=C/c1ccccc1OC (stereo not given),49.3%
14,COc1cc(-c2nc3occn3c2-c2ccnc(NCCCNS(=O)(=O)c3ccccc3)n2)ccc1F,44.7%
15,O=C(O)c1cccc(N/C=C/C(=O)c2cc3cc(Br)ccc3oc2=O)c1,102%
16,N#Cc1c(Nc2ccc(F)cc2)n[nH]c1-c1cccs1,92.6%
17,COc1ccc(C2C(C#N)=C(N)Oc3c2sc2c(Br)cccc32)cc1 (stereo not given),46.2%
18,CCNc1nc(-c2ccc(F)cc2)c(C#N)c(=O)n1C,29.1%
19,CC12CCC(/C(=C/NNc3ccc([N+](=O)[O-])cc3[N+](=O)[O-])C1=O)C2(C)C (stereo not given),90.8%
20,S=c1[nH]c2cc(Cl)ccc2o1,99.3%

row,Structure (SMILES),growth
1,COc1cc2c3c(c1O)-c1ccccc1[C@@H]1OC(=O)N(CC2)[C@H]31,104%
2,CC(C)CSc1oc(-c2ccccc2)nc1S(=O)(=O)c1ccccc1,88.8%
3,C#CCOc1cccc(-c2ncc3cc(NC(=O)CCl)ccc3n2)c1,-1.1% (active)
4,Cn1c(=O)c2c(nc(NC3=NS(=O)(=O)c4ccccc43)n2Cc2ccccc2)n(C)c1=O,91.5%
5,COc1cc2c(c(OC)c1OC)C(=O)CC(c1cccc(NC(=O)c3ccccc3Br)c1)O2 (stereo not given),102%
6,CC(C)(CO)N(CCO)CCO,116%
7,CC(=O)c1c(Nc2ccc(F)c(F)c2F)[nH]c2c(F)cc(F)cc2c1=O,9.73% (active)
8,C#CCOc1ccc2ncnc(Nc3cccc(NC(=O)CCl)c3)c2c1,92.9%
9,COc1ccc(/C=C/C(=O)c2ccc(NC(=O)CSc3nnc(-c4cc(-c5ccccc5)nc5ccccc45)n3-c3ccccc3)cc2)cc1,98%
10,CCn1cc(C2=C(c3cn(C)c4ncccc34)C(=O)NC2=O)c2cccnc21,54.6%
11,NNC(=S)N/N=C/c1ccccn1,31.6%
12,Cc1ccc2nc(Cl)c(Cn3nnnc3SCc3ccccc3)cc2c1,80.7%
13,Clc1nn2c(Cn3cnc4c(NCc5ccccc5)ncnc43)nnc2c2ccccc12,52%
14,CN(C)c1ccc(/C=C2/C=C(c3ccccc3)OC2=O)cc1,109%
15,O=C(CN1C(=O)NC2NC(=O)NC21)N/N=C/c1ccc(Cl)cc1Cl (stereo not given),101%
16,COc1cccc(Nc2ccnc3[nH]c4ccc([N+](=O)[O-])cc4c23)c1,31.6%
17,COc1ccc(C/C(C)=C(/c2ccc(OCCN3CCCCCC3)cc2)c2ccc(OC(=O)NCc3ccccc3)cc2)cc1,87.6%
18,O=C(O)C1CN(c2cccc(Cl)c2)N(c2cccc(Cl)c2)C1=O (stereo not given),96.9%
19,CN(C)c1ccc(/C=C/C(=O)c2ccc(Nc3nc(Nc4ccc(F)cc4)nc(Nc4ccc(Cl)cc4)n3)cc2)cc1,67.2%
20,COC(=O)c1nc(-c2ccccc2)oc1S(=O)(=O)N1CCC(C(N)=O)CC1,69.7%
